Each structure is given as a SMILES string. Out of some 340,000 compounds screened, about 330 (0.097%) were called active. For the sample, actives were picked, then their nearest neighbours and some compounds at random. Unmarked numbers belong to inactive results.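 Rule for the calls: active = mean replicate inhibition of at least 30% and at least 1% of replicates passing that level; inconclusive = only one of the two criteria is met; inactive = neither criterion is met.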

For orientation: inhibition means the relative decrease from the control value, in per cent.

In this assay the test system is Voltage-dependent L-type calcium channel subunit alpha-1D (CaV1.3) ICDI/IQ interaction. Put plainly: Disruptors of the CACNA1D IQ motif to Ca2+-dependent inactivation inhibitor domain association, primary screening, Förster resonance energy transfer in intact living cells, one concentration (AID 743397).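 Note: 0% = median of the neutral control wells.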 The settings on record: HEK cells, CFP/YFP FRET ICDI-IQ, plate reader, 10 min; at 12.3 µM; hits give high values; percent FRET-ratio fall versus neutral wells.
On to `COc1cccc(CNC(=O)[C@H]2CCCN2C(=O)[C@H]2CCCN2C(=O)C2CCCCC2)c1`, for which the inhibition was -4.37%.
On to `CC(=O)NC(=S)NNC(=O)c1ccc(Br)cc1`, for which the inhibition is 74.6% (active).
The same measure for `COC(=O)C1=C(C)N(Cc2cccc(C(F)(F)F)c2)C(=NCc2ccccc2)NC1c1ccccc1C(F)(F)F` (centres undefined): -1.85%.
The same measure for `O=C(NNC(=O)c1ccc(Cl)nc1)c1ccc(Br)cc1`: -6.15%; for `Cc1nc2ccccc2c2oc(C(=O)NCCCN3CCC(C)CC3)cc12`: 61.5% (active).
`CCc1c(-c2ccccc2OC)ncn1CCc1ccccc1OC`: the inhibition is -9.61%.
`Cc1ccc(C)c(N2C(=O)CS/C2=N\NC(=O)c2ccccc2Cl)c1`: the inhibition is -8.17%.
As to `CN(C)CCOc1ccc(Cl)cc1C(C)(C)C`, the inhibition is 3.19%.
With `O=C(N[C@H](C(=O)N1CCC[C@H]1C(=O)NCCc1ccccc1Cl)c1ccccc1)c1ccccc1`, the inhibition was -4.64%.
The same measure for `CC1(C)OC(=O)C2=C(CC(CCc3ccccc3)OC2c2ccc(Cl)cc2)O1` (centres undefined): -9.52%; for `Cc1ccc(NS(=O)(=O)c2cc3c(cc2Br)NC(=O)CO3)cc1C`: -4.61%; for `COC(=O)c1ccc(CN2C(=O)[C@]3(OCCC=C[C@H]3C)c3c(Br)cccc32)cc1`: -5.34%.
As to `CCCN1C(=O)c2[nH]nc(-c3ccccc3)c2C1c1ccccc1` (centres undefined), the inhibition is -3.81%.
Regarding `COCCNC(=S)N(C)[C@H]1C[C@H]2c3[nH]c4ccccc4c3CCN2C[C@H]1[C@H](C)O`, the inhibition was -5.06%.
As for `COC(=O)Nc1nc2ccc(C(=O)C3CC3)cc2[nH]1`, the inhibition is -11.2%.
With `O=C1[C@@H](c2ccccc2)[C@@H](c2ccccc2)N1c1ccccc1`, the inhibition is -7.31%.
With `COC(=O)[C@]12C[C@H](CC(=O)NCCC(C)C)C(=O)N(CCc3ccc(OC)c(OC)c3)C1=C[C@H](C(C)(C)C)O[C@@H]2C`, the inhibition is -8.8%.
The same measure for `COc1cccc(N2CCN(C(=O)C3CCCN(S(=O)(=O)c4cnc[nH]4)C3)CC2)c1` (centres undefined): 46.8% (active).
As for `Clc1cccc2c1C1CC2CCN1Cc1ccccc1` (centres undefined), the inhibition was -3.78%.
`CC(=O)Nc1cccc(-c2cc(NC=O)c3ncc(-c4ccc(F)c(Cl)c4)n3c2)c1`: the inhibition is -10.8%.
The same measure for `O=C(N[C@H](Cc1ccccc1)C(=O)N1CCCN(Cc2cccs2)CC1)[C@H]1O[C@@H](n2ccc(=O)[nH]c2=O)[C@H](O)[C@@H]1O`: -3.41%.
In the case of `CC(C)(C)C(c1nc2ccccc2[nH]1)n1c(Cc2csc3ccccc23)nc2ccccc21` (centres undefined), the inhibition is -10%.
Consider `Cc1nc2c(OCc3ccc(Cl)cc3)cccn2c1N(C)Cc1cccs1`, for which the inhibition was -6.54%.
Take `CCN1CCN(CC(=O)Nc2sc3c(c2C#N)CCC3)CC1`: the inhibition was -6.79%.
The result for `Brc1ccc(COCCc2cn(Cc3ccccc3)c3ccccc23)cc1` reads -2.59%; that for `CC(=NNC(N)=O)c1ccc(Cl)c(-n2cccc2)c1`, -7.9%; that for `COC(=O)[C@]12C[C@H](CC(=O)NCc3ccc(OC)c(OC)c3)C(=O)N(Cc3ccccc3)C1=C[C@H](C(C)C)O[C@@H]2C1CC1`, -11.2%.
The same measure for `Cc1ccc(NC(=O)N2c3ccccc3SC2c2ccco2)c(C)c1` (centres undefined): -10.9%.
The result for `CC(C)CNc1cccc2c1S(=O)(=O)N[C@H](CC(C)C)CO2` reads -5.08%; that for `COC(=O)c1cc2c(c3c4cc(F)ccc4n(S(=O)(=O)c4ccccc4)c13)C(=O)N(Cc1ccccc1OC)C2`, -8.18%; that for `COCc1[nH]nc2c1C(c1ccccc1)N(c1ccccc1)C2=O` (centres undefined), -4.04%.
As to `COCc1cc(N2CCN(C(=O)OC(C)(C)C)C[C@@H]2C)ccc1N1CCN(Cc2ccccc2)[C@H](C)C1`, the inhibition is -8.69%.
Consider `COC(=O)[C@]12C[C@H](CC(=O)NCc3ccccc3)C(=O)N(CCC3=CCCCC3)C1=C[C@H](C(C)(C)C)O[C@@H]2C`, for which the inhibition was -8.62%.
For `C=CCN1C(=O)N(Cc2ccccc2)c2ccccc2S1(=O)=O`, the inhibition is -4.73%.
As for `CCOCCn1c(-c2ccccc2)nc2ccccc21`, the inhibition was -20.2%.
The result for `CC1CCN(C(=O)c2ncn3c2C(=O)N[C@@H](C)C3)CC1` reads -3.16%.
For `COC(=O)[C@@]12C[C@@H](CC(=O)N3CCC(c4ccccc4)CC3)C(=O)N(Cc3ccccc3)C1=CCC(C)(C)C2`, the inhibition was -9.64%.
As for `Cc1cc2c(nc1C)CCCN2C`, the inhibition was -4.25%.
With `O=S1(=O)c2c(cccc2N2CCCC2)O[C@H](COCc2ccccc2)CN1C1CC1`, the inhibition is -7.56%.
As to `C[C@@H]1ON(C)[C@H]2C[C@H]3c4cc(N5CCOCC5)ccc4CCN3C[C@@H]12`, the inhibition was -4.48%.
For `CCCCNc1cccc2c1S(=O)(=O)N[C@@H](C)CO2`, the inhibition was -5.83%.
The result for `CCCCOCC1CN(CCCC)S(=O)(=O)c2c(Oc3ccc(F)cc3)cccc2O1` (centres undefined) reads -7.83%; that for `O=[N+]([O-])c1cccc(Nc2c3ccccc3nc3ccccc23)c1`, 87.1% (active).
As for `COC(=O)[C@]12C[C@H](CC(=O)NCc3ccc(C)o3)C(=O)N(CCC3=CCCCC3)C1=C[C@H](C(C)(C)C)O[C@@H]2C`, the inhibition is -11.3%.
